Pol iota inh – DNA polymerase iota (human) inhibition; Pol iota fluorescent replication assay, 10 min; Potency, µM (top dose mostly 115 µM), for inactives: top-dose activity, negative = inhibition, most hits filed as inhibitors; 390,000 compounds, 1% hits; AID 588590; also: potency is read from the fitted curve at half-maximal effect
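Pol iota at 10 nM preincubated 15 min with compounds at room temperature; reaction started with fluorescent substrate, 50 nM final. Fluorescence read kinetically at 0 and 10 min; buffer-only wells as negative control.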
PI5P4K alpha inh – inhibitors of human PI5P4K alpha; P48426; PI5P4Kalpha enzyme, ADP-Glo luminescence, 60 min; active compounds read low; max response, %; 330,000 compounds, 1.2% hits; active = max response of -50% or lower; inconclusive = between -30% and -50%; inactive = -30% or higher; also: value at the top dose of about 77 µM; % is scaled to controls: 0 for no effect and ±100 for the full control effect
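Compounds were pin-transferred onto PI5P4Kalpha and substrate in HEPES pH 7.4 buffer with EGTA, CHAPS and 5% DMSO. ATP (5 microM final) started the reaction, which ran 60 minutes at room temperature before ADP-Glo detection.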
Pol beta inh – inhibitors of human DNA polymerase beta; P06746; Pol beta primer extension/strand displacement, fluorescence kinetic; Potency, µM (doses to about 114 µM), without a hit: at the top dose activity change, negative = inhibition, actives largely listed as inhibitors; 340,000 compounds, 1.3% hits; AID 485314; also: potency is read from the fitted curve at half-maximal effect; % is scaled to controls: 0 for no effect and ±100 for the full control effect
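Pol beta (10 nM) and compounds were preincubated 15 min at room temperature, then 50 nM substrate (final) started primer extension/strand displacement. Reads were taken at 0 and 10 min; concentration-response data were fitted to a four-parameter Hill equation.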
Pol eta inh-1 – blocks human DNA polymerase eta activity. Q9Y253. recombinant Pol eta, fluorescent DNA replication assay. Potency, µM (titrated, usually from 114 µM), without a hit: at the highest dose activity change, negative = inhibition, most hits filed as inhibitors. 390,000 compounds, 1.2% hits; also: potency is read from the fitted curve at half-maximal effect; % is scaled to controls: 0 for no effect and ±100 for the full control effect
Target sequence (Q9Y253 whole entry, looked up): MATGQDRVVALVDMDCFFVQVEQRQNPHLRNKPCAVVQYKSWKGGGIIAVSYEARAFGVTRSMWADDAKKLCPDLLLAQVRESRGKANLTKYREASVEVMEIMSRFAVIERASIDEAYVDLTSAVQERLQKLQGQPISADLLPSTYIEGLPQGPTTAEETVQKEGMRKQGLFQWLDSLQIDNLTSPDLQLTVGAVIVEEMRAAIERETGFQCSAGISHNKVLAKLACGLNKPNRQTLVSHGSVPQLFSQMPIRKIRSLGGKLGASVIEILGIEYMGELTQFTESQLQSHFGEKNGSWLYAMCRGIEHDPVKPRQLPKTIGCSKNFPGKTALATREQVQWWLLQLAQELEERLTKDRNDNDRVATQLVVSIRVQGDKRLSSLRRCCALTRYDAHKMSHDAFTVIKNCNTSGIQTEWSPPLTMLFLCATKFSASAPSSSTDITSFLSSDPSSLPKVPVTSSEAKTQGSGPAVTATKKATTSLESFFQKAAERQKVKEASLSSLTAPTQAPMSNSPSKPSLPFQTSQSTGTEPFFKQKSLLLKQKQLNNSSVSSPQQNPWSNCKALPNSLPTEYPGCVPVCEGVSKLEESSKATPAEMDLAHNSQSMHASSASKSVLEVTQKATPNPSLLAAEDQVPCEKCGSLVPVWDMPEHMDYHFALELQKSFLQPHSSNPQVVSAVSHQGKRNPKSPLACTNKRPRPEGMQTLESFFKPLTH
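Fluorescent replication assay: 50 nM final substrate added after a 15 min room-temperature compound preincubation with 10 nM enzyme. Signal taken at 0 min and again at 10 min.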
Pol kappa inh-1 – inhibitors of human DNA polymerase kappa. Q9UBT6. purified Pol kappa, fluorescent DNA synthesis assay, 10 min. Potency, µM (titrated, usually from 107 µM), without a hit: at the highest dose activity, negative = inhibition, most hits filed as inhibitors. 400,000 compounds, 0.53% hits; also: potency is read from the fitted curve at half-maximal effect; % is scaled to controls: 0 for no effect and ±100 for the full control effect
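10 nM Pol kappa preincubated 15 min at room temperature with compounds, then reaction started with substrate at 50 nM final. Fluorescence read kinetically at 0 and 10 min; buffer-only wells served as negative control.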
PI4K2A block – PI4K2A (human) kinase inhibition; Q9BTU6; purified PI4K2A, ADP-Glo luminescence, 1 h; active compounds read low; activity change, negative = inhibition, % at 76.9 µM; 420,000 compounds, 0.13% hits; in the data active = activity change below about -50%; inconclusive = mostly about -30% to -49%;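 also: -100% = wells without enzyme as full effect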
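Compounds are screened against recombinant PI4K2A using PI as substrate and ATP, the latter dispensed at 300 microM. Reactions run one hour at ambient temperature before ADP-Glo detection; full inhibition defined by wells lacking enzyme.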
GALK confirm – confirmation of human galactokinase (GALK) inhibitors. shares compounds with Pol eta inh-1. AID 2015. Potency, µM (top dose mostly 115 µM), inactives show at the highest dose activity, negative = inhibition, actives largely listed as inhibitors. purified GALK, Kinase-Glo ATP depletion luminescence. 150 compounds, 70% hits
Redox cycling – redox cycling activity in phenol red-HRP assay; shares compounds with Pol eta inh-1; Phenol red-HRP H2O2 redox cycling, absorbance 600 nm; Potency, µM (series often up to 115 µM), inactives show at the top dose activity change, negative = H2O2 signal, most hits filed as inhibitors; 150 compounds, 40% hits; AID 2035
HEK293 tox – counter-screen for GALK inhibitors: HEK293 cell cytotoxicity. shares compounds with Pol eta inh-1. HEK-293 viability, ATP luminescence (CellTiter-Glo), 24/48 h. Potency, µM (highest dose often 46.1 µM), without a hit: top-dose activity change, negative = cytotoxicity, actives largely listed as inhibitors. 170 compounds, 10% hits; also: potency is read from the fitted curve at half-maximal effect; % is scaled to controls: 0 for no effect and ±100 for the full control effect
Pol kappa inh-2 – Pol kappa (human) inhibition, cherry-pick confirmation. shares compounds with Pol eta inh-1. purified Pol-kappa, fluorescent strand-displacement substrate. Potency, µM, actives largely listed as inhibitors. 920 compounds, 76% hits; also: potency is read from the fitted curve at half-maximal effect
Pol eta inh-2 – confirmation of human DNA polymerase eta inhibitors; shares compounds with Pol eta inh-1; Pol eta primer extension, TAMRA/BHQ fluorescence, 10 min; Potency, µM, most hits filed as inhibitors; 2,600 compounds, 64% hits; AID 720502; also: potency is read from the fitted curve at half-maximal effect
* hit, by the source's call; i = inactive; u = inconclusive; x = not tested or not shown; [ ] = another dose, or the depositor's remark. Rows were chosen to be rich in hits. Some 2.8% of all compounds tested hit in one or more screens of this group. Unless noted, calls follow the shape of the dose curve; as a rule, active = well fitted curve in the direction sought with a large enough effect; inconclusive = small, poorly fitted or top-dose-only effect, or another doubt; inactive = no such curve, though single readings can be large; an effect the other way counts as inactive or inconclusive.

SMILES	Pol iota inh	PI5P4K alpha inh	Pol beta inh	Pol eta inh-1	Pol kappa inh-1	PI4K2A block	Pol eta inh-2	others
Cc1ccccc1N1C(=O)/C(=C/c2ccco2)C(=O)NC1=S	x	x	0.316µM*	x	x	x	x	GALK confirm=u;Redox cycling=-25.5%;HEK293 tox=-0.6%
COc1ccc(OC)c(N2C(=O)NC(=O)/C(=C\c3ccc([N+](=O)[O-])s3)C2=O)c1	20µM*	-61.2*	25.1µM*	u	35.5µM*	-21.2	26.9*
COc1ccc(N2C(=O)NC(=O)/C(=C\c3ccccc3[N+](=O)[O-])C2=O)cc1	109.1%	-8.1	0.1%	-17.7%	-13.5%	-9.8	x
Cc1ccc(CNC(=O)CCNC(=O)c2ccc([N+](=O)[O-])cc2)cc1	54.0%	-3.3	x	-5.0%	-1.0%	3.4	x
CC(=O)OCC1=C(C(=O)O)N2C(=O)[C@@H](N)[C@H]2SC1	x	x	x	x	x	i	x
CC(Cc1ccc2c(c1)OCO2)NO (stereo unspecified)	x	x	x	x	x	i	x
O=C(O)CCC(CP(=O)(O)O)C(=O)O (stereo unspecified)	x	x	x	x	10.7%[60.1 µM]	x	x
O=C1NC(=O)N(Cc2ccccc2)C(=O)/C1=C\N1CCCc2ccccc21	u	u	-9.0%	-11.2%	u	-2.3	x
Oc1ccc([C@H]2CNCc3c2ccc(O)c3O)cc1O	x	x	x	x	x	-19.5	x
O=C1NC(=O)N(c2ccccc2)C(=O)/C1=C\c1ccc([N+](=O)[O-])s1	u	-73.7*	u	10µM*	28.2µM*	-23.3	33.8*
CC(C)(C)OC(=O)C(Br)CCBr (stereo unspecified)	x	x	x	x	11.5%[60.1 µM]	x	x
CCOC(=O)C(SP(=S)(OC)OC)c1ccccc1 (stereo unspecified)	x	x	x	x	-15.5%[60.1 µM]	x	x
Cc1cccc(Oc2nc3c(C)cccn3c(=O)c2/C=C(\C#N)c2nc3ccccc3s2)c1	-10.4%	x	-16.5%	50.1µM*	-12.4%	-6.0	u	Pol kappa inh-2=42.3*
N#CC1=C(N)Oc2c(c(=O)oc3ccccc23)C1c1ccc([N+](=O)[O-])o1 (stereo unspecified)	u	-8.0	u	20µM*	50.1µM*	-11.4	84.9*	Pol kappa inh-2=37.7*
COc1cc(CC(C)N)cc(OC)c1OC (stereo unspecified)	x	x	x	x	x	i	x

Compound activity deposited in PubChem BioAssay by National Center for Advancing Translational Sciences (NCATS).
